In the supplement of paper PMC8728848:
Many of the other results were omitted from the sample, so the strongest signals are more common in it than they were.

What was measured:
Assay in all cases: glycan array binding signal (z-score within array); higher = stronger binding
Conditions in all cases: glycan notation: IUPAC condensed, linker removed
[1] = biological target: Fuc(a1-2)Gal
Summary of the method: (§1)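 Glycan array data came from 3228 arrays in the Consortium for Functional Glycomics database, and only arrays with an available protein sequence were kept. Glycan names were put into IUPAC-condensed notation, and columns mapping to the same glycan were averaged. The binding signal is a within-array Z-score, averaged across arrays of one protein sequence run at different concentrations or buffers and across linkers. A negative Z-score can be read as non-binding.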

[2] = biological target: Fuc(a1-2)Gal(b1-3)GlcNAc(b1-2)Man(a1-3)[Fuc(a1-2)Gal(b1-3)GlcNAc(b1-2)Man(a1-6)]Man(b1-4)GlcNAc(b1-4)GlcNAc
Summary of the method: as §1

[3] = biological target: Fuc(a1-2)Gal(b1-3)GlcNAc(b1-3)[Gal(b1-4)GlcNAc(b1-6)]Gal(b1-4)Glc
Summary of the method: as §1

[4] = biological target: Fuc(a1-2)Gal(b1-3)[Fuc(a1-4)]GlcNAc(b1-3)[Gal(b1-4)GlcNAc(b1-6)]Gal(b1-4)Glc
Summary of the method: as §1

[5] = biological target: Fuc(a1-2)Gal(b1-4)GlcNAc(b1-2)Man(a1-3)[Fuc(a1-2)Gal(b1-4)GlcNAc(b1-2)Man(a1-6)]Man(b1-4)GlcNAc(b1-4)[Fuc(a1-6)]GlcNAc
Summary of the method: as §1

[6] = biological target: Fuc(a1-2)Gal(b1-4)GlcNAc(b1-2)[Fuc(a1-2)Gal(b1-4)GlcNAc(b1-4)]Man(a1-3)[Fuc(a1-2)Gal(b1-4)GlcNAc(b1-2)Man(a1-6)]Man(b1-4)GlcNAc(b1-4)GlcNAc
Summary of the method: as §1

[7] = biological target: Fuc(a1-2)Gal(b1-4)[Fuc(a1-3)]GlcNAc(b1-2)[Fuc(a1-2)Gal(b1-4)[Fuc(a1-3)]GlcNAc(b1-4)]Man(a1-3)[Fuc(a1-2)Gal(b1-4)[Fuc(a1-3)]GlcNAc(b1-2)Man(a1-6)]Man(b1-4)GlcNAc(b1-4)GlcNAc
Summary of the method: as §1

[8] = biological target: Fuc(a1-2)Gal6S(b1-4)Glc
Summary of the method: as §1

[9] = biological target: Fuc(a1-2)Gal6S(b1-4)Glc6S
Summary of the method: as §1

[10] = biological target: Gal(a1-3)Gal(b1-3)[Fuc(a1-4)]GlcNAc(b1-2)Man(a1-3)[Gal(a1-3)Gal(b1-3)[Fuc(a1-4)]GlcNAc(b1-2)Man(a1-6)]Man(b1-4)GlcNAc(b1-4)GlcNAc
Summary of the method: as §1

[11] = biological target: Gal(a1-3)Gal(b1-4)GlcNAc(b1-6)GalNAc
Summary of the method: as §1

[12] = biological target: Gal(a1-4)Gal(b1-4)GlcNAc
Summary of the method: as §1

[13] = biological target: Gal(a1-6)Glc
Summary of the method: as §1

[14] = biological target: Gal(b1-3)GalNAc(b1-3)Gal(a1-4)Gal(b1-4)Glc
Summary of the method: as §1

[15] = biological target: Gal(b1-3)GlcNAc(b1-3)Gal(b1-3)GlcNAc
Summary of the method: as §1

[16] = biological target: Gal(b1-3)GlcNAc(b1-3)Gal(b1-4)[Fuc(a1-3)]GlcNAc
Summary of the method: as §1

[17] = biological target: Gal(b1-3)GlcNAc(b1-3)Gal(b1-4)[Fuc(a1-3)]GlcNAc(b1-6)[Gal(b1-3)GlcNAc(b1-3)]Gal(b1-4)Glc
Summary of the method: as §1

[18] = biological target: Gal(b1-4)Gal
Summary of the method: as §1

[19] = biological target: Gal(b1-4)GlcNAc(b1-2)[Gal(b1-4)GlcNAc(b1-4)]Man(a1-3)[Gal(b1-4)GlcNAc(b1-2)Man(a1-6)]Man(b1-4)GlcNAc(b1-4)GlcNAc
Summary of the method: as §1

[20] = biological target: Gal(b1-4)GlcNAc(b1-3)Gal(b1-3)GlcNAc
Summary of the method: as §1

[21] = biological target: Gal(b1-4)GlcNAc(b1-3)Gal(b1-4)GlcNAc(b1-3)Gal(b1-4)GlcNAc(b1-2)[Gal(b1-4)GlcNAc(b1-3)Gal(b1-4)GlcNAc(b1-3)Gal(b1-4)GlcNAc(b1-6)]Man(a1-6)[Gal(b1-4)GlcNAc(b1-3)Gal(b1-4)GlcNAc(b1-3)Gal(b1-4)GlcNAc(b1-2)Man(a1-3)]Man(b1-4)GlcNAc(b1-4)[Fuc(a1-6)]GlcNAc
Summary of the method: as §1

[22] = biological target: Gal(b1-4)GlcNAc(b1-3)Gal(b1-4)GlcNAc(b1-3)Gal(b1-4)GlcNAc(b1-3)Gal(b1-4)GlcNAc(b1-3)Gal(b1-4)GlcNAc(b1-2)[Gal(b1-4)GlcNAc(b1-3)Gal(b1-4)GlcNAc(b1-3)Gal(b1-4)GlcNAc(b1-3)Gal(b1-4)GlcNAc(b1-3)Gal(b1-4)GlcNAc(b1-6)]Man(a1-6)[Gal(b1-4)GlcNAc(b1-3)Gal(b1-4)GlcNAc(b1-3)Gal(b1-4)GlcNAc(b1-3)Gal(b1-4)GlcNAc(b1-3)Gal(b1-4)GlcNAc(b1-2)Man(a1-3)]Man(b1-4)GlcNAc(b1-4)[Fuc(a1-6)]GlcNAc
Summary of the method: as §1

[23] = biological target: Gal(b1-4)GlcNAc(b1-3)Gal(b1-4)GlcNAc(b1-6)[Gal(b1-3)]GalNAc
Summary of the method: as §1

[24] = biological target: Gal(b1-4)GlcNAc(b1-3)Gal(b1-4)[Fuc(a1-3)]GlcNAc(b1-3)Gal(b1-4)[Fuc(a1-3)]GlcNAc
Summary of the method: as §1

[25] = biological target: Gal3S(b1-4)[Fuc(a1-3)]GlcNAc6S
Summary of the method: as §1

[26] = biological target: Gal3S4S(b1-4)GlcNAc
Summary of the method: as §1

[27] = biological target: Gal4S(b1-4)GlcNAc
Summary of the method: as §1

[28] = biological target: GalNAc(b1-3)Gal(a1-4)Gal(b1-4)GlcNAc
Summary of the method: as §1

[29] = biological target: GalNAc3S(b1-4)[Fuc(a1-3)]GlcNAc
Summary of the method: as §1

[30] = biological target: GalNAc4S6S(b1-4)GlcNAc
Summary of the method: as §1

[31] = biological target: Glc(a1-4)Glc
Summary of the method: as §1

[32] = biological target: GlcA(b1-3)GlcNAc
Summary of the method: as §1

[33] = biological target: GlcNAc(a1-4)Gal(b1-4)GalNAc
Summary of the method: as §1

[34] = biological target: GlcNAc(a1-4)Gal(b1-4)GlcNAc(b1-3)Gal(b1-4)GlcNAc
Summary of the method: as §1

[35] = biological target: GlcNAc(b1-3)Gal(b1-4)GlcNAc(b1-3)Gal(b1-4)GlcNAc(b1-3)Gal(b1-4)GlcNAc(b1-2)Man(a1-3)[GlcNAc(b1-3)Gal(b1-4)GlcNAc(b1-3)Gal(b1-4)GlcNAc(b1-3)Gal(b1-4)GlcNAc(b1-2)Man(a1-6)]Man(b1-4)GlcNAc(b1-4)[Fuc(a1-6)]GlcNAc
Summary of the method: as §1

[36] = biological target: GlcNAc(b1-3)Gal(b1-4)GlcNAc(b1-3)Gal(b1-4)GlcNAc(b1-3)Gal(b1-4)GlcNAc(b1-3)Gal(b1-4)GlcNAc(b1-2)Man(a1-3)[GlcNAc(b1-3)Gal(b1-4)GlcNAc(b1-3)Gal(b1-4)GlcNAc(b1-3)Gal(b1-4)GlcNAc(b1-3)Gal(b1-4)GlcNAc(b1-2)Man(a1-6)]Man(b1-4)GlcNAc(b1-4)[Fuc(a1-6)]GlcNAc
Summary of the method: as §1

[37] = biological target: GlcNAc6S(b1-3)Gal(b1-4)GlcNAc
Summary of the method: as §1

[38] = biological target: Man(a1-3)[Man(a1-6)]Man(a1-6)[Man(a1-3)]Man(b1-4)GlcNAc(b1-4)GlcNAc
Summary of the method: as §1

[39] = biological target: Man(a1-3)[Man(a1-6)]Man(b1-4)GlcNAc(b1-4)GlcNAc
Summary of the method: as §1

[40] = biological target: Neu5Ac(a2-3)Gal(b1-3)GalNAc6S
Summary of the method: as §1

[41] = biological target: Neu5Ac(a2-3)Gal(b1-4)GlcNAc(b1-2)Man
Summary of the method: as §1

[42] = biological target: Neu5Ac(a2-3)Gal(b1-4)GlcNAc(b1-2)[Neu5Ac(a2-3)Gal(b1-4)GlcNAc(b1-4)]Man(a1-3)[GlcNAc(b1-4)][Neu5Ac(a2-3)Gal(b1-4)GlcNAc(b1-2)[Neu5Ac(a2-3)Gal(b1-4)GlcNAc(b1-6)]Man(a1-6)]Man(b1-4)GlcNAc(b1-4)GlcNAc
Summary of the method: as §1

[43] = biological target: Neu5Ac(a2-3)Gal(b1-4)GlcNAc(b1-2)[Neu5Ac(a2-3)Gal(b1-4)GlcNAc(b1-6)]Man(a1-6)[Neu5Ac(a2-3)Gal(b1-4)GlcNAc(b1-2)Man(a1-3)]Man(b1-4)GlcNAc(b1-4)GlcNAc
Summary of the method: as §1

[44] = biological target: Neu5Ac(a2-3)Gal(b1-4)GlcNAc(b1-6)GalNAc
Summary of the method: as §1

[45] = biological target: Neu5Ac(a2-6)Gal(b1-4)GlcNAc
Summary of the method: as §1

[46] = biological target: Neu5Ac(a2-6)Gal(b1-4)GlcNAc(b1-2)Man(a1-3)[Neu5Ac(a2-3)Gal(b1-4)GlcNAc(b1-2)Man(a1-6)]Man(b1-4)GlcNAc(b1-4)GlcNAc
Summary of the method: as §1

[47] = biological target: Neu5Ac(a2-6)Gal(b1-4)GlcNAc(b1-2)Man(a1-6)[Gal(b1-4)GlcNAc(b1-2)Man(a1-3)]Man(b1-4)GlcNAc(b1-4)GlcNAc
Summary of the method: as §1

[48] = biological target: Neu5Ac(a2-6)Gal(b1-4)GlcNAc(b1-3)Gal(b1-3)GlcNAc
Summary of the method: as §1

[49] = biological target: Neu5Ac(a2-6)GlcNAc(b1-4)GlcNAc(b1-4)GlcNAc
Summary of the method: as §1

[50] = biological target: Neu5Ac(a2-8)Neu5Ac(a2-8)Neu5Ac(a2-3)[GalNAc(b1-4)]Gal(b1-4)Glc
Summary of the method: as §1

B1: GS7807E-bfa-538-23-538 (Bacteroides fragilis) (protein)
chain: TDSFESFNTNEAGFDNDSKKQDFNYYGIPLGIIQQGIYFNYDWGSGKNWPFQTMQNLGADLFSGYVHDFNPFNEGKNNSTYYMMDGWNGSTWDNTYGYIMPEVQKSETINEKDNIGFFGITKILKVELMHRLSDLYGPIVYTQFGSKTGSTPDTQQEAYKAFFNDLDTGIAKIREYQKANPDIESFAKFDILMPQGKRTFSEWIRFANSLRLRLAVRIAMADSKLAVAEAQKALTDEEGLLEGNDEVVAVSTSSGYTNPFGEINKAWGEVFMNANMESLLVGYEDPRMEKYFDKATGSDATSLIDYKGTYKGIRQGTGFSHKNYNGHSKSTITQQTDAVLMTPAEVWFLRAEAALRGWSSESVKDCYEKGVKASFAQWGAAGAEAYLESDRKPSDYVDAFKAANNVKAVNTLTPKWDDAAGNEDKLGRIITQKWLAMFPEGGEAWAEQRRTGYPRLFPVLVNQSEGTVDTNLGPRRLNFFVGIKTTNPEQYTQLVNALGGIDNCGTRLWWDTGRNF
**Q.** Which results are given for B1?
**A.** glycan array binding signal (z-score) [1]: -0.69; glycan array binding signal (z-score) [2]: 3.42; glycan array binding signal (z-score) [3]: 1.03; glycan array binding signal (z-score) [4]: -0.553; glycan array binding signal (z-score) [5]: -0.382; glycan array binding signal (z-score) [6]: 0.002; glycan array binding signal (z-score) [7]: 0.988; glycan array binding signal (z-score) [8]: -0.644; glycan array binding signal (z-score) [9]: -0.639; glycan array binding signal (z-score) [10]: 10.5; glycan array binding signal (z-score) [11]: 0.296; glycan array binding signal (z-score) [12]: 0.333; glycan array binding signal (z-score) [13]: -0.29; glycan array binding signal (z-score) [14]: 0.143; glycan array binding signal (z-score) [15]: 0.812; glycan array binding signal (z-score) [16]: -0.465; glycan array binding signal (z-score) [17]: -0.627; glycan array binding signal (z-score) [18]: -0.624; glycan array binding signal (z-score) [19]: 3.32; glycan array binding signal (z-score) [20]: -0.306; glycan array binding signal (z-score) [21]: 4.56; glycan array binding signal (z-score) [22]: 0.867; glycan array binding signal (z-score) [23]: 4.07; glycan array binding signal (z-score) [24]: 0.531; glycan array binding signal (z-score) [25]: -0.155; glycan array binding signal (z-score) [26]: -0.693; glycan array binding signal (z-score) [27]: -0.708; glycan array binding signal (z-score) [28]: -0.246; glycan array binding signal (z-score) [29]: 3.75; glycan array binding signal (z-score) [30]: -0.65; glycan array binding signal (z-score) [31]: -0.685; glycan array binding signal (z-score) [32]: -0.585; glycan array binding signal (z-score) [33]: -0.527; glycan array binding signal (z-score) [34]: -0.642; glycan array binding signal (z-score) [35]: -0.408; glycan array binding signal (z-score) [36]: -0.491; glycan array binding signal (z-score) [37]: 3.84; glycan array binding signal (z-score) [38]: 3.45; glycan array binding signal (z-score) [39]: -0.656; glycan array binding signal (z-score) [40]: -0.669; glycan array binding signal (z-score) [41]: 2.92; glycan array binding signal (z-score) [42]: -0.734; glycan array binding signal (z-score) [43]: 0.242; glycan array binding signal (z-score) [44]: 0.432; glycan array binding signal (z-score) [45]: -0.395; glycan array binding signal (z-score) [46]: -0.678; glycan array binding signal (z-score) [47]: 3.21; glycan array binding signal (z-score) [48]: -0.187; glycan array binding signal (z-score) [49]: -0.677; glycan array binding signal (z-score) [50]: 2.93
